The source made the active and inactive calls. A call without a number means that no potency is given here. Calls come from the whole dose curve; as a rule, active = well fitted curve in the direction sought with a large enough effect in the repeat runs; inconclusive = weak or mixed curves; inactive = flat fitted curve, though single readings scatter.

The nature of this experiment: qHTS assay to test for compound auto fluorescence at 535 nm (green) in HepG2 cells (AID 720675). Particulars: green autofluorescence 485/535 nm, 1 h; series mostly up to 46 µM. An excerpt: National Center for Advancing Translational Sciences [NCATS]
NIH Chemical Genomics Center [NCGC]
U.S. Environmental Protection Agency [EPA]
National Institutes of Environmental Health Sciences [NIEHS]
National Toxicology Program [NTP]
U.S. Food and Drug Administration [FDA]
Compound auto fluorescence often interferes with screening of the compound library against various biological targets and signaling pathways. Some of these compounds may have fluorophoric properties. Such properties may interfere with the assay outputs resulting in false positives and/or negatives. To decrease such complications and ensure the compound activities are relevant in terms of biological response, the Tox21 10K compound library was screened for auto fluorescence.
From the fluorophores used as reporter signals in our screening assays, the auto fluorescence equivalencies of compounds against three fluorophores have been evaluated: Triamterene, Fluorescein and Rose Bengal sodium for blue, green and red fluorescence, respectively. The fluorescence intensities were measured using Excitation/Emission wavelengths at 405/460nm, 485/535nm and 540/590nm for blue, green and red labels, respectively. This assay includes the green fluorescence data.
Tox21 Assay Protocol Summary:
2,000 HepG2 cells in 5 uL of culture medium (MEM containing 10% FBS) per well were dispensed into black wall/clear bottom 1536-well plates using a Multidrop Combi Dispenser (ThermoFisher Scientific, Waltham, MA). The assay plates were incubated overnight at 37 C to allow cell attachment to the well bottom, followed by the transfer of 23 nL compound or DMSO vehicle by a pintool work station (Kalypsys , San Diego, CA). After the assay plates were incubated for 1 hr at 37 C and 5% CO2, fluorescence intensities in the assay plates were measured by an Envision (PerkinElmer, Shelton, CT) plate reader using three labels for measuring blue, green and red fluorescence at […] 460, 535 and 590 nm respectively.
With `CC(C)=CCC/C(C)=C/CC/C(C)=C/CC/C=C(\C)CC/C=C(\C)CCC=C(C)C`, the Potency entry was “inactive”.
For the molecule `CC(=O)OCC(=O)[C@@]1(O)CC[C@H]2[C@@H]3CCC4=CC(=O)CC[C@]4(C)C3=CC[C@@]21C`, the Potency entry is “inactive”.
In the case of `CN(C[C@@H](CC[N+]12CCC(C3CCCCC3)(CC1)CC2)c1ccc(Cl)c(Cl)c1)C(=O)c1cc(C(F)(F)F)cc(C(F)(F)F)c1`, the Potency entry was “inactive”.
In the case of `O=C(O)[C@@H]1C[C@H](CP(=O)(O)O)CCN1`, the Potency result is “inactive”.
In the case of `NC(N)=NCCCCN=C(N)N` it was “inactive”.
For `CO[C@H]1C[C@H](O[C@H]2[C@H](C)[C@@H](O[C@@H]3O[C@H](C)C[C@H](N(C)C)[C@H]3O)[C@@H](C)C[C@]3(CO3)C(=O)[C@H](C)[C@@H](O)[C@@H](C)[C@@H](C)OC(=O)[C@@H]2C)O[C@@H](C)[C@@H]1O`, the Potency entry is “inactive”.
As to `CCSCC`, the Potency entry is “inactive”.
In the case of `C[S+](CC[C@H](N)C(=O)O)C[C@H]1O[C@@H](n2cnc3c(N)ncnc32)[C@H](O)[C@@H]1O` (stereo not given in full), the Potency entry is “inactive”.
For `C[C@@H]1C[C@H]2[C@@H]3C[C@H](F)C4=CC(=O)C=C[C@]4(C)[C@@]3(Cl)[C@@H](O)C[C@]2(C)[C@H]1C(=O)COC(=O)C(C)(C)C`, the Potency entry was “inactive”.
In the case of `CC(=O)OCC1=C(C(=O)O)N2C(=O)[C@@H](NC(=O)Cc3ccccc3)[C@H]2SC1` it was “inactive”; in that of `CC1(C)CCC(NC(=O)[C@@H](N)CCC(=O)O)CC1`, “inactive”.
For `COc1cccc(-c2ccc(/C=C\CN3CCCCCC3)cc2Cl)c1`, the Potency entry was “inactive”.
In the case of `Cc1onc(-c2c(F)cccc2Cl)c1C(=O)N[C@@H]1C(=O)N2[C@@H]1SC(C)(C)[C@@H]2C(=O)O`, the Potency result was “inactive”.
`FC(F)(F)C(F)(F)C(F)(F)C(F)(F)C(F)(F)F`: the Potency entry was “inactive”.
As to `CC(=O)OCC(=O)[C@@]1(O)CC[C@H]2[C@@H]3C[C@H](C)C4=CC(=O)C=C[C@]4(C)[C@H]3[C@@H](O)C[C@@]21C`, the Potency entry was “inactive”.
Turning to `COc1cc(/C=C/C(=O)CC(=O)/C=C/c2ccc(O)c(OC)c2)ccc1O`, the Potency entry is “inactive”.
The result for `CO/N=C(\C(=O)N[C@@H]1C(=O)N2C(C(=O)[O-])=C(C[n+]3cccc4c3CCC4)CS[C@H]12)c1csc(N)n1` reads “inactive”; that for `NC(=O)c1cc[n+](CC2=C(C(=O)O)N3C(=O)[C@@H](NC(=O)C(c4ccccc4)S(=O)(=O)[O-])[C@H]3SC2)cc1` (stereo not given in full), “inactive”.
As for `NCCCC[C@H](NC(=O)[C@@H]1CCCN1C(=O)[C@@H]1CSSC[C@H](N)C(=O)N[C@@H](Cc2ccc(O)cc2)C(=O)N[C@@H](Cc2ccccc2)C(=O)N[C@@H](CCC(N)=O)C(=O)N[C@@H](CC(N)=O)C(=O)N1)C(=O)NCC(N)=O`, the Potency result is “inactive”.
The result for `CCC(O)c1ccccc1` (stereo not given) reads “inactive”; that for `NCC[C@H](O)C(=O)N[C@@H]1C[C@H](N)[C@@H](O[C@H]2O[C@H](CN)CC[C@H]2N)[C@H](O)[C@H]1O[C@H]1O[C@H](CO)[C@@H](O)[C@H](N)[C@H]1O`, “inactive”.
Turning to `OCCCNc1ccccc1`, the Potency result is “inactive”.
In the case of `CC1(C)C[C@@H]1C(=O)N/C(=C\CCCCSC[C@H](N)C(=O)O)C(=O)O`, the Potency result is “inactive”.
Turning to `O=C1CCC(c2ccccc2)(C2CCN(Cc3ccccc3)CC2)C(=O)N1` (stereo not given), the Potency entry is “inactive”.
Turning to `O=[N+]([O-])c1ccc(O)c2ncccc12`, the Potency result is “inactive”.
For `CC(C)(Oc1ccc(C2CCCc3ccccc32)cc1)C(=O)O` (stereo not given), the Potency result was “inactive”.
On to `CC1(C)S[C@@H]2[C@H](NC(=O)[C@H](N)c3ccc(O)cc3)C(=O)N2[C@H]1C(=O)O`, for which the Potency entry is “inactive”.
In the case of `CO[C@H]1C[C@@H]2CC[C@@H](C)[C@@](O)(O2)C(=O)C(=O)N2CCCC[C@H]2C(=O)O[C@H]([C@H](C)C[C@@H]2CC[C@@H](O)[C@H](OC)C2)CC(=O)[C@H](C)C=C(C)[C@@H](O)[C@@H](OC)C(=O)[C@H](C)C[C@H](C)/C=C/C=CC=C1C` it was “inactive”; in that of `CCN(CC)CCNC(=O)c1ccc(NS(C)(=O)=O)cc1`, “inactive”.
As to `Nc1cc(Cl)c(NC2=NCCN2)c(Cl)c1`, the Potency entry was “inactive”.
Regarding `CCCCCCCCCCCCCCCC(=O)OC[C@H](COP(=O)([O-])OCC[N+](C)(C)C)OC(=O)CCCCCCCCCCCCCCC`, the Potency result is “inactive”.
In the case of `Oc1ccc(Cl)c2c1CCC2`, the Potency entry was “inactive”.
With `O=C(O)Cc1nn(Cc2ccc(Br)cc2F)c(=O)c2ccccc12`, the Potency result was “inactive”.
On to `C=CC[N@@+]12CC[C@@]34c5ccccc5N5/C=C6/[C@H]7C[C@H]8[C@@]9(CC[N@@+]8(CC=C)C/C7=C/CO)c7ccccc7N(/C=C(/[C@@H](C[C@@H]31)/C(=C\CO)C2)[C@H]54)[C@@H]69`, for which the Potency result is “inactive”.
For `CC(C)=CCC/C(C)=C/CC/C(C)=C/CC/C(C)=C/CC1=C(C)C(=O)c2ccccc2C1=O`, the Potency entry is “inactive”.
`C=C(Nc1ccc(OCC)cc1)Nc1ccc(OCC)cc1`: the Potency result was “inactive”.
For `COC1[C@@H](O[C@@H]2O[C@H](C)[C@@H](O[C@H]3C[C@@](C)(O)[C@H](OC(=O)CC(C)C)[C@H](C)O3)[C@H](N(C)C)[C@H]2O)[C@@H](CC=O)C[C@@H](C)[C@@H](O)/C=C/C=C/C[C@@H](C)OC(=O)C[C@H]1OC(C)=O` (stereo not given in full), the Potency result was “inactive”.
`CNC(=O)OCc1cccc(COC(=O)NC)n1`: the Potency result is “inactive”.
For `CC(C)Cc1ccc([C@H](C)C(=O)O)cc1`, the Potency entry was “inactive”.
Take `CCN(CC)C(=O)c1cccnc1`: the Potency result is “inactive”.

For the origin of these results see PubChem BioAssay (Tox21).
